Results filed as inconclusive are left out. A call without a number means that no potency is given here. Active and inactive are the calls of the source. Unless noted, the call rests on the fitted dose curve; in most records, active means well fitted curve in the direction sought with a large enough effect; inconclusive means small, poorly fitted or top-dose-only effect, or another doubt; inactive means no such curve, though single readings can be large; an effect the other way counts as inactive or inconclusive.
How the values were obtained:
[1] = qHTS assay for small molecule agonists of retinoid X receptor alpha signaling (AID 588544; calls by dose curve); conditions: HEK293T RXRa-UAS-bla, beta-lactamase reporter, 18 h; 530 nm emission
[2] = target: Retinoic acid receptor RXR-alpha (Homo sapiens) (UniProt P19793); assay: as above; conditions: HEK293T RXRa-UAS-bla, beta-lactamase reporter, 18 h; series mostly up to 76.7 µM
Sequence of Retinoic acid receptor RXR-alpha (Homo sapiens) (P19793 whole entry, looked up): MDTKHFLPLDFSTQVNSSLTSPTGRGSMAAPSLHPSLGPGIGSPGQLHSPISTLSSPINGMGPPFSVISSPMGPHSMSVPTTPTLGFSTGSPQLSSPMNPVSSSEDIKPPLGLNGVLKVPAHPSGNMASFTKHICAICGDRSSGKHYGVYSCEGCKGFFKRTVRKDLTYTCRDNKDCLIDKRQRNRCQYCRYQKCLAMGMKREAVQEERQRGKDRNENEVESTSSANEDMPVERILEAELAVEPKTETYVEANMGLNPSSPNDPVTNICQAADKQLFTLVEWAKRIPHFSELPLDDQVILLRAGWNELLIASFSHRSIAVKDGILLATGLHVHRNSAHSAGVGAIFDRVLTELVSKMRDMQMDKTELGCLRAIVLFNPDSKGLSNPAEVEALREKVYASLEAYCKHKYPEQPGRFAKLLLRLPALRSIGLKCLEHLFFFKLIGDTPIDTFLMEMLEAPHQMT

[3] = target: Thyroid hormone receptor beta (Homo sapiens) (UniProt P10828); assay: qHTS assay for small molecule agonists of thyroid hormone receptor beta signaling (AID 588545; calls by dose curve); conditions: TR-UAS-bla GripTite HEK 293, beta-lactamase ratio, agonist mode, 18 h, percent of T3 response, DMSO as zero; series mostly up to 76.7 µM
Sequence of Thyroid hormone receptor beta (Homo sapiens) (P10828 whole entry, looked up): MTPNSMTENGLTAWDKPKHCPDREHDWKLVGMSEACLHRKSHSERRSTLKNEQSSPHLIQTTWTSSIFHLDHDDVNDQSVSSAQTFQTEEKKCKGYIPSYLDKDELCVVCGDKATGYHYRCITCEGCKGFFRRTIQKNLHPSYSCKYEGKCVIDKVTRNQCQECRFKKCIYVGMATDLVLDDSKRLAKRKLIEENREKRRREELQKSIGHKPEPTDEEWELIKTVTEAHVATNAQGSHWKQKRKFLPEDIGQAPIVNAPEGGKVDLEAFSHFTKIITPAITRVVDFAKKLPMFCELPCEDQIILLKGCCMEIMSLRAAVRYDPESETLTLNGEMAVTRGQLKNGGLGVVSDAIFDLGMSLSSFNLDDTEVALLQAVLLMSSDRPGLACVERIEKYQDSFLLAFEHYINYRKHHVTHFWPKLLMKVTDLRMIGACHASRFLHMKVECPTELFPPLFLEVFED
How it was run: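 TR-UAS-bla-GripTite HEK 293 cells in medium with 2% charcoal/dextran FBS, 0.1 mM NEAA and 1 mM sodium pyruvate were treated with titrated compounds for 18 hrs at 37 C. Beta-lactamase reporter was read with CCF4 dye (ex 405, em 460/530 nm); EC50 from Hill fits.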

[4] = qHTS assay for small molecule antagonists of retinoid X receptor alpha signaling (AID 588546; active means well fitted inhibition curve with a large enough effect in the signal ratio, with a control signal flat, not every such curve was filed as active; the % refers to the signal ratio;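 further: cells stimulated with 9-cis-retinoic acid as agonist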); conditions: HEK293T RXRa-UAS-bla, beta-lactamase ratio, antagonist mode; measured here: W530 green channel, cytotoxicity proxy
How it was run: (§1)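 Beta-lactamase reporter inhibition, read as CCF4 fluorescence ratio (ex 405, em 460/530 nm) after 2 h at RT. HEK293T UAS-bla cells, 2500/well, were stimulated with 9-cis-RA at 500 or 100 nM final alongside test compound for 18 h at 37 C.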

[5] = target: Retinoic acid receptor RXR-alpha (Homo sapiens) (UniProt P19793); assay: as above; conditions: HEK293T RXRa-UAS-bla, beta-lactamase ratio, antagonist mode
How it was run: as §1

[6] = target: Thyroid hormone receptor beta (Homo sapiens) (UniProt P10828); assay: qHTS assay for small molecule antagonists of thyroid hormone receptor beta signaling (AID 588547; active means well fitted inhibition curve with a large enough effect in the signal ratio, with a control signal flat, not every such curve was filed as active; the % refers to the signal ratio;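 further: cells stimulated with 0.4 nM T3 agonist during compound exposure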); conditions: TR-UAS-bla HEK293, beta-lactamase ratio, antagonist mode, 18 h
How it was run: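 TR-UAS-bla GripTite HEK293 cells in 2% charcoal/dextran FBS medium were preincubated 4 h at 37 C, given compound (0.59 nM to 92 uM) plus 0.4 nM T3 (final) for 18 h, then CCF4 for 2 h at RT; Hill fit gave IC50.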

[7] = target: Voltage-gated inwardly rectifying potassium channel KCNH2 (Homo sapiens) (UniProt Q12809); assay: qHTS Assay for Small Molecule Inhibitors of the Human hERG Channel Activity (AID 588834); conditions: U2OS BacMam hERG, FluxOR thallium flux fluorescence; series mostly up to 92.2 µM;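 further: top concentration of the series differs between compounds; lower thallium flux fluorescence means stronger hERG block; nearly all actives have a fitted effect of over 50% in size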
Sequence of Voltage-gated inwardly rectifying potassium channel KCNH2 (Homo sapiens) (Q12809 whole entry, looked up): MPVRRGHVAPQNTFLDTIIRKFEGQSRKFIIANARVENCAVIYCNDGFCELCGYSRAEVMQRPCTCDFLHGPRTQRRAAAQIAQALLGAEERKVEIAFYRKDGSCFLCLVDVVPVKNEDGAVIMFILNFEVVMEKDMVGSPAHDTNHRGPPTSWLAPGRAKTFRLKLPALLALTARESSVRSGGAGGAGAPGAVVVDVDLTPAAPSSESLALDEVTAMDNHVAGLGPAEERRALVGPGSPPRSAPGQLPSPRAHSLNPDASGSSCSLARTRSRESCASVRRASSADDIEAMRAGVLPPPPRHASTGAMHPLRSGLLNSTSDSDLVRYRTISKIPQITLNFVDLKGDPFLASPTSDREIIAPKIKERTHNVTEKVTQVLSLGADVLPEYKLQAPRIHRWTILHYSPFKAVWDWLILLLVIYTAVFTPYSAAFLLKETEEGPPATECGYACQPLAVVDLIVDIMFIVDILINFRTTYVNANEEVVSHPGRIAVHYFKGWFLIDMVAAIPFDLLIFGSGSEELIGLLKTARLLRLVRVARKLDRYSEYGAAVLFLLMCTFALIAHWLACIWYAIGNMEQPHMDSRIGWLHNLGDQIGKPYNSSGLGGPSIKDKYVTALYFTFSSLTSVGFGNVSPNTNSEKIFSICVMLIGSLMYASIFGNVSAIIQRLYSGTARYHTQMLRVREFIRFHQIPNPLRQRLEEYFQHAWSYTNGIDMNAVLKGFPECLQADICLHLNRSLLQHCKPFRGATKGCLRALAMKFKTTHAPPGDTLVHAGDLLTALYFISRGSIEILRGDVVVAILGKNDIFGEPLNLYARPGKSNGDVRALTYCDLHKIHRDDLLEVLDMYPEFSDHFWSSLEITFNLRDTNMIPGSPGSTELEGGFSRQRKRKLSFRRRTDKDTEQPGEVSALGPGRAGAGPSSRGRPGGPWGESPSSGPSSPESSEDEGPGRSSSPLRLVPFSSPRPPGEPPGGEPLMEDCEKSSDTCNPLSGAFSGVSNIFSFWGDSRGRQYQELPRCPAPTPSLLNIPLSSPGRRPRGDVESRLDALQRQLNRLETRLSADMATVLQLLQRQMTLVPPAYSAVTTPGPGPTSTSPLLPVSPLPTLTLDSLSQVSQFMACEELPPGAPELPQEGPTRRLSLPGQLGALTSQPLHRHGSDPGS
How it was run: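 Step 1: BacMam hERG transduction of U2OS, 4 hrs RT. Step 2: overnight 37 °C, plate 2000 cells/well, 4 hr. Step 3: FluxOR load, compound 10 min, stimulate, read fluorescence.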

[8] = qHTS assay for small molecule activators of the p53 signaling pathway (AID 651743; active means well fitted activation curve with a large enough effect in the signal ratio, not every such curve was filed as active; the % refers to the signal ratio); conditions: HCT-116 p53RE-bla, beta-lactamase FRET ratio, 16 h; stronger effect = higher value
How it was run: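 Agonist-mode quantitative HTS in HCT-116 cells carrying a p53-response-element beta-lactamase reporter; 16 h compound treatment at 37 C, then FRET substrate loading for 2 h at room temperature and fluorescence read.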

[9] = qHTS assay for small molecule disruptors of the mitochondrial membrane potential - 1 hr assay (AID 651754; calls by dose curve; further: nearly all actives have a fitted effect of over 35% in size); conditions: series mostly up to 92.2 µM
How it was run: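 Loss of mitochondrial potential shifts the cationic dye from red mitochondrial aggregates to green cytoplasmic monomers. Cells (HepG2) are treated with compound for 1 hr before a 30 min dye incubation at 37C.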

[10] = qHTS assay for small molecule disruptors of the mitochondrial membrane potential - 5 hr assay (AID 651755; calls by dose curve; further: nearly all actives have a fitted effect of over 40% in size); conditions: JC-1-type ratio dye; series mostly up to 92.2 µM
How it was run: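 Seed HepG2 overnight, add compound, incubate 5 hr at 37C and 5% CO2, stain 30 min with Mito-MPS, then measure monomer (490/535 nm) and aggregate (540/590 nm) fluorescence.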

[11] = target: Tumor necrosis factor (Homo sapiens) (UniProt P01375); assay: qHTS assay to identify small molecules that stimulate Tumor Necrosis Factor-alpha (TNF-alpha) secretion (AID 651757; active means well fitted curve in the direction sought with a large enough effect in the signal ratio; the % refers to the signal ratio); conditions: Human cells, HTRF 665/615 ratio; series mostly up to 92.2 µM
Sequence of Tumor necrosis factor (Homo sapiens) (P01375 whole entry, looked up): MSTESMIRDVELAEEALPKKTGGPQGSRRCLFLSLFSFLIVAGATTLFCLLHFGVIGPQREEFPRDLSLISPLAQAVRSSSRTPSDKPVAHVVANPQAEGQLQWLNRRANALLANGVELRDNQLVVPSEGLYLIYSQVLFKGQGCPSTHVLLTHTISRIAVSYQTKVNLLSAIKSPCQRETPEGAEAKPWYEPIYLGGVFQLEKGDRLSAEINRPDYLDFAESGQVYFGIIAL
How it was run: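 Human monocytic THP-1 cells are plated, treated with compound and held at 37 C for 17 hrs. Labeled anti-TNF-alpha antibody mixture is then added; after 3 hr at room temperature, TR-FRET signal reports secreted TNF-alpha.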

[12] = qHTS assay for environmental chemicals that activate the Aryl hydrocarbon Receptor (AhR) signaling pathway (AID 651777); conditions: 1A2-DRE human hepatoma cells, luciferase, 24 h; activation: stronger effect = higher value; further: nearly all actives have a fitted effect of over 15% in size
How it was run: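 Concentration–response screening used 1,200 1A2-DRE cells per well, 24 hr compound exposure (37 C, 5% CO2), and One-Glo luminescence as the AhR-driven CYP1A2 reporter signal.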

[13] = target: Peroxisome proliferator-activated receptor alpha (Homo sapiens) (UniProt Q07869); assay: qHTS assay for small molecule agonists of the peroxisome proliferator-activated receptor alpha (PPARalpha) signaling pathway (AID 651778); conditions: PathHunter PPARalpha complementation, chemiluminescence, 6 h; stronger effect = higher value
Sequence of Peroxisome proliferator-activated receptor alpha (Homo sapiens) (Q07869 whole entry, looked up): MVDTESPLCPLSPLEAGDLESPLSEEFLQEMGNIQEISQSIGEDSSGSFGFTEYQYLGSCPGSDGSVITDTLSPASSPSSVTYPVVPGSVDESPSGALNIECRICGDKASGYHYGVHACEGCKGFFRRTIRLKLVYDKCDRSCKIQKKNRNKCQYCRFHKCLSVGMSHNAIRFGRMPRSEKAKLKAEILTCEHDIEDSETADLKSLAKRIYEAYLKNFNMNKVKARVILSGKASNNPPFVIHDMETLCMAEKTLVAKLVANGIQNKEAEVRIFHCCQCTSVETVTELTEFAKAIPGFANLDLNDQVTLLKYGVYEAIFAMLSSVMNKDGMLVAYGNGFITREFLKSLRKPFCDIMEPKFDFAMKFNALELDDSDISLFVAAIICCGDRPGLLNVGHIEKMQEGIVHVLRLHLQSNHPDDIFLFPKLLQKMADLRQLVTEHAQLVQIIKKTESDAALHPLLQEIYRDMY
How it was run: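 Cells plated at 2,000/well and held overnight at 37 C, 5% CO2, then compound added by pin tool for 6 hr; after PathHunter detection reagent and 60 min at room temperature, chemiluminescence from enzyme complementation was read.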

[14] = qHTS assay for small molecule agonists of the antioxidant response element (ARE) signaling pathway measured by Nrf2-dependant transcriptional activity (AID 720636; active means well fitted curve in the direction sought with a large enough effect in the repeat runs; an effect the other way counts as inactive or inconclusive;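 further: HepG2 cells with an ARE-driven luciferase reporter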); conditions: ARE-luc HepG2, Nrf2 luciferase reporter, 16 h; series mostly up to 92.4 µM
How it was run: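 Attachment 6 hr at 37 C, then compound versus DMSO vehicle for 16 hr in ARE-luc HepG2 cells (1% dialyzed FBS); luminescence recorded 30 min after ONE-Glo addition at room temperature.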

[15] = qHTS assay for small molecule antagonists of the retinoid-related orphan receptor gamma (ROR-gamma) signaling pathway - cell viability counter screen (AID 720652; active means well fitted curve in the direction sought with a large enough effect in the repeat runs; an effect the other way counts as inactive or inconclusive;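 further: CHO reporter cells with doxycycline-induced ROR-gamma expression; compound exposure lasted 16 hr before ATP read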); conditions: RORgamma reporter cell line viability counter screen; series mostly up to 92.2 µM
How it was run: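 Steps: seed CHO cells bearing TET-inducible ROR and ROR response element-luciferase; rest 5 hr at 37 C; add compound, then doxycycline; incubate 16 hr; add CellTiter-Glo and read luminescence as ATP-based viability.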

[16] = qHTS assay for small molecule agonists of the antioxidant response element (ARE) signaling pathway measured by Nrf2-dependant transcriptional activity - cell viability counter screen (AID 720653; active means well fitted curve in the direction sought with a large enough effect in the repeat runs; an effect the other way counts as inactive or inconclusive); conditions: ARE-bla HepG2 viability, CellTiter-Glo ATP luminescence, 16 h; stronger effect = lower value
How it was run: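 ARE-bla HepG2 cells (2,000/well) rested 5 hrs at 37C/5% CO2, then exposed to compounds in DMSO for 16 hrs. Viability was read in the same wells as intracellular ATP by luminescence, 30 min at room temperature after reagent addition.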

[17] = qHTS assay to identify small molecules that stimulate interleukin-8 (IL-8) secretion (AID 651758; active means well fitted activation curve with a large enough effect in the signal ratio; the % refers to the signal ratio); conditions: HTRF ratio (665/615); series mostly up to 92.2 µM
How it was run: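 Quantitative HTS in THP-1 monocytic cells at 2000 cells per well, with 16 hrs compound incubation at 37 C. IL-8 in the medium was then quantified by HTRF immunoassay, read after 1-3 hrs at room temperature.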

[18] = target: Nuclear receptor ROR-gamma (Homo sapiens) (UniProt P51449); assay: qHTS assay for small molecule antagonists of the retinoid-related orphan receptor gamma (ROR-gamma) signaling pathway (AID 651802); conditions: ROR-gamma antagonist cell reporter assay; series mostly up to 92.2 µM;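 further: CHO cells with doxycycline-induced ROR-gamma expression; nearly all actives have a fitted effect of over 60% in size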
Sequence of Nuclear receptor ROR-gamma (Homo sapiens) (P51449 whole entry, looked up): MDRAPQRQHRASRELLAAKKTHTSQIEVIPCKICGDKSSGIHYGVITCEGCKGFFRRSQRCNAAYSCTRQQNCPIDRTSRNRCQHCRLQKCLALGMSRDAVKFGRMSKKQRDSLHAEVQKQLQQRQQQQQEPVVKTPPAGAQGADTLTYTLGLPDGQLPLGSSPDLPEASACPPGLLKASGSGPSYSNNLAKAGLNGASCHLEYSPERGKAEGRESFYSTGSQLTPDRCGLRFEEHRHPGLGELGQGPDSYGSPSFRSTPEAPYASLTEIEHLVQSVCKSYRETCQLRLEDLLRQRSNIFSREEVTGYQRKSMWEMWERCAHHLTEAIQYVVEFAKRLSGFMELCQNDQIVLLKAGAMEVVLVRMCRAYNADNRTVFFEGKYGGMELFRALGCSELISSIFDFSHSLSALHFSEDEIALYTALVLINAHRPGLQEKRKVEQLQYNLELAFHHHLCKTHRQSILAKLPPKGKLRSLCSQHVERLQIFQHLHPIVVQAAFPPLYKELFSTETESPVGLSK
How it was run: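 Steps: cells dispensed; compound or DMSO transferred by pin tool; doxycycline added to induce the ROR response element-driven luciferase; plates held 16hr at 37C; ONE-Glo added and luminescence measured.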

Row | Structure (SMILES) | max response [1] [%] | outcome [2] | outcome [3] | max response [4] [%] | max response [5] | activity change % (negative = inhibition) [6] | Potency [7] | activation [8] | Potency [9] | Potency [10] | Potency [11] | activation [12] | max response [13] | outcome [14] | Potency [15] | max response [16] | Potency [17] | Potency [18]
1 | Cc1ccc(C(=O)O)cc1 | 4.67 | inactive | inactive | -2.83 | -5.24% (inactive) | 18.4% (inactive) | inactive | -5.46% (inactive) | inactive | inactive | inactive | -0.0785% (inactive) | 2.54% (inactive) | inactive | inactive | 8.21% (inactive) |  | 
2 | C=Cc1ccccn1 | -16.6 | inactive | inactive | -12.9 | -1.58% (inactive) | -28.4% (inactive) | inactive | -2.17% (inactive) | inactive |  | inactive | 0.147% (inactive) | 0.108% (inactive) | inactive | inactive | -6.91% (inactive) | inactive | inactive
3 | Cc1ccccc1C=O | -10.4 | inactive | inactive | 9.24 | 9.95% (inactive) | 20.8% (inactive) | inactive | 3.12% (inactive) |  |  | inactive | -0.786% (inactive) | -2.49% (inactive) | inactive | inactive | -9.4% (inactive) | inactive | inactive
